# According to ChEMBL document CHEMBL1157539, “Thousands of chemical starting points for antimalarial lead identification” (Nature, 2010):
# System: HepG2
# Assay: GSK_TCMDC: Percent inhibition of human HepG2 cell line. Test compounds present at 10uM.
# Type: functional
row,SMILES,Inhibition
1,CCCNc1nc(NCc2c(C)cccc2C)nc(NC(C)(C)C)n1,15%
2,Cl.N=C(Cc1ccc(Cl)cc1)NCCN1CCCCCC1,0%
3,CC(=O)Nc1cccc(CNCc2ccc(-c3cnc(N4CCCC(C)(C)C4)nc3)cc2)c1.O=CO,10%
4,CCCC(C)NC(=O)c1cnn(-c2ccc(C(C)(C)C)cc2)c1OCc1ccc(Br)cc1 (stereo not given),17%
5,COc1cc(Nc2ccnc3ccc(C(F)(F)F)cc23)ccc1OCCCc1ccccc1,11%
6,CC=CC(=O)N1CCN(c2nccc(-c3ccc(C(C)(C)C)cc3)n2)CC1,20%
7,Cc1ccc2[nH]c(-c3ccccc3)cc(=NN=Cc3cccnc3)c2c1,12%
8,O=C(Nc1ccccc1)N(Cc1ccc(-c2ccc(CNCc3ccc4c(c3)OCO4)cc2)cc1)C1CCN(Cc2ccccc2)CC1.O=C(O)C(F)(F)F,21%
9,CC(C)c1sc(N2CCN(C)CC2)nc1C(=O)NCCc1cccc(Cl)c1.O=C(O)C(F)(F)F,9%
10,Cl.Cn1ccc(-c2cccc(Nc3ccnc4cc(-c5nccs5)ccc34)c2)n1,39%
11,CC(C)(C)C1CCC(CC2=C(C(=O)O)c3ccccc3C2=O)CC1 (stereo not given),0%
12,Cc1c2ccc(N(C)c3ccnc(Nc4ccc5c(c4)nc(NC(C)C)n5C)n3)cc2nn1C.Cl,2%
13,COc1cccc(C(=O)N2CCN(Cc3cccc(NC(=O)c4cccs4)c3)CC2)c1.O=C(O)C(F)(F)F,6%
14,COc1ccc2ccccc2c1CCCCN1CCN(CC(c2ccc(F)cc2)N2CCC2)CC1.O=C(O)C(F)(F)F (stereo not given),51%
15,CC(=O)Nc1ccc(C(=O)Nc2cccc(-c3ccc(-c4nc5cc(F)ccc5[nH]4)s3)c2)cn1,33%
16,CC(C)(C)c1ccccc1SC1=C(O)CC2(CCNCC2)OC1=O.Cl,0%
17,CCOC(=O)CCCc1cc(NC2CCN(C)CC2)nc(Nc2ccc(OC)cc2)n1,41%
18,Nc1nccc2ccc(OC3CCCCC3)cc12.O=CO,24%
19,O=C(Nc1ccc(OC2CCN(Cc3ccsc3)CC2)c(Cl)c1)c1cccs1.O=C(O)C(F)(F)F,16%
20,O=C(Nc1cccc(F)c1)NC1CCN(CCCCCNC(=O)C2CC2c2ccc(Cl)c(Cl)c2)CC1 (stereo not given),41%

row,SMILES,Inhibition
1,Cl.O=c1ccc2ncc(Cl)c3c2n1CC3CN1CCC(NCc2cc3c(cn2)OCCO3)CC1 (stereo not given),27%
2,COc1ccc(C2CCN(CCCCNC(=O)c3ccc(NC(=O)c4ccc(Cl)cc4)cc3)C2)c(OC)c1 (stereo not given),18%
3,O=C(Nc1ccc(Cn2ncc(N3CCCNCC3)c(Cl)c2=O)cc1)Nc1ccc(-c2ccccc2)cc1,12%
4,c1cncc(CN2CCCN(c3ccc4c(c3)CCN(Cc3ccc(-c5ncc[nH]5)cc3)CC4)CC2)c1,7%
5,N#Cc1ccccc1C1CCN(C2CCC(Nc3cc(-c4cccnc4)ccn3)CC2)CC1 (stereo not given),38%
6,O=C(Nc1ccc(OC2CCN(Cc3ccccc3)CC2)c(Cl)c1)c1ccco1.O=C(O)C(F)(F)F,8%
7,O=S(=O)(c1ccc2cc[nH]c2c1)N1CCC[C@@H]1CCN1CCC(c2c[nH]c3cnccc23)CC1,13%
8,O=S(=O)(c1ccccc1C(F)(F)F)C1CC2CCC(C1)N2S(=O)(=O)c1ccc(Cl)c(C(F)(F)F)c1 (stereo not given),4%
9,COc1cccc(-c2ccc(C(=O)NCC3CCCN(Cc4cccc(C(F)(F)F)c4)C3)s2)c1.O=C(O)C(F)(F)F (stereo not given),10%
10,COc1ccc(-n2nc(C)cc2C(=O)NCc2ccc(-c3c(C)noc3C)cc2)cc1,3%
11,CCCN(C(=O)c1ccccc1C)c1nnc(-c2cccc(C)c2)s1,8%
12,CCOc1ccc2[nH]c(C)cc(=NN=Cc3cccnc3)c2c1,18%
13,Cc1noc(-c2ccccc2)c1CN1CCCC2(CC(C(=O)NCc3cccc(F)c3F)=NO2)C1.O=C(O)C(F)(F)F (stereo not given),0%
14,Cc1cccc(Nc2nccc(Nc3cccc(C(=O)NCCN4CCOCC4)c3)n2)c1,10%
15,CC(=O)Nc1cccc(Nc2nccc(Nc3ccc(Oc4ccccc4)cc3)n2)c1.Cl,15%
16,Br.CC1(C)NC(N)=NC(=N)N1OCCOc1ccc(Cc2ccccc2)cc1,62%
17,O=C(c1cccc(-c2noc(C(F)(F)F)n2)c1)N1CCN(c2nsc3ccccc23)CC1,18%
18,COc1ccccc1N=C1SC(=Cc2cn(CC(=O)N3CCCc4ccccc43)c3ccccc23)C(=O)N1C1CCCCC1,10%
19,Cc1ccc2c(c1)nc(N)n2C[C@H](O)c1ccccc1,0%
20,CCN(CC)CCCC(C)Nc1ccnc2ccc(OC)cc12.Cl.O (stereo not given),7%
